# PubChem BioAssay AID504558 (Broad Institute, 2011)
# Hit rate of the full screen: of about 350,000 compounds, about 2,400 (0.69%) were called active. This excerpt belongs to a sample that is enriched for actives. Values without a mark were called inactive. Cut-off read from the data, not from the text of the source: active = inhibition above about 41%; inconclusive = no clear call, values can overlap the other calls; inactive = below that.
# Test: blockers of LMP1-induced NF-kB reporter signal – cell-based, luminescence, single point, primary screen (AID 504558);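 note: 0% = neutral control wells and 100% = reference inhibitor control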
# Settings: LMP1-induced NF-kappaB luciferase reporter cells, at 12.5 µM, hits give high values
row,Structure (SMILES),inhibition
1,C=CCNc1cnn(-c2ccc(C)cc2)c(=O)c1Cl,-12.1%
2,COc1cccc(-c2nnc(NC(=O)c3ccc(S(=O)(=O)N(CC(C)C)CC(C)C)cc3)o2)c1,44.9% (active)
3,CC(C)C(C)NC(=O)COc1nc2ccccc2nc1N(C)C1CCCCC1 (centres undefined),-16%
4,O[C@@H]1C[C@H](c2ccccc2)N(Cc2cccs2)C[C@H]1n1cc(C2CC2)nn1,-8.56%
5,CCN1C(=O)[C@H]2[C@@H](c3ccc(C(F)(F)F)cc3)N[C@]3(CCCN(Cc4ccc(Br)cc4)C3=O)[C@H]2C1=O,33.7%
6,COc1cccc(CNc2nc(C(F)(F)F)nc3ccccc23)c1,-0.361%
7,NC(=O)c1sc2nc3c(c(-c4ccccc4)c2c1N)CCC3,44.3% (active)
8,Cc1ccc(-c2cn3cc(C)ccc3n2)cc1,82% (active)
9,Oc1ccccc1N1CCN(C(=S)NCc2ccccc2)CC1,0.986%
10,CCOC(=O)c1c(C)[nH]c(C)c1C(=O)COC(=O)/C=C/c1cccc([N+](=O)[O-])c1,7.29%
11,CNC(=O)c1csc(-c2ccccc2)n1,6.33%
12,CCNC(=S)NNC(=O)c1ccc2ncccc2c1,7.73%
13,Nc1nc(SCc2ccc([N+](=O)[O-])cc2)c2ncn(C3OC(CO)C(O)C3O)c2n1 (centres undefined),-5.79%
14,O=C(N=C1SC2CS(=O)(=O)CC2N1Cc1ccccc1)c1ccccc1 (centres undefined),1.35%
15,CSc1nnc2ccc(-c3ccc(C)cc3)nn12,2.32%
16,COc1ccc(NC(=O)C(NC(C)=O)C(=O)NCc2ccccc2Cl)cc1 (centres undefined),-2.84%
17,NC(CSC(c1ccccc1)(c1ccccc1)c1ccc(-c2ccccc2)cc1)C(=O)O (centres undefined),-1.87%
18,C[C@H]1CN([C@@H](C)CO)C(=O)CCCn2cc(nn2)CO[C@@H]1CN(C)S(=O)(=O)c1ccc(-n2cccn2)cc1,4.52%
19,CN1CCN(c2ccncc2S(=O)(=O)N2CCCC2)CC1,-0.542%
20,COc1ccc(OC)c(-c2csc(-c3cccs3)n2)c1,0.747%
21,Nc1cccc(OCCCCCOc2cccc(N)c2)c1,-19.1%
22,O=C(OCc1cn([C@@H]2C[C@H](c3ccc(Cl)cc3)N(Cc3cccs3)C[C@H]2O)nn1)c1ccccc1,3.08%
23,COc1ccc(C(=O)Nc2cc(C)c(NC(=O)c3ccccc3OC)cn2)cc1,40.6% (active)
24,CCOc1cccc(/C=C/c2ccc3ccccc3n2)c1OC(C)=O,17.6%
